For test [1], the target named is Serine/threonine-protein kinase PAK 5 (Homo sapiens) (UniProt Q9P286). The following applies: at 1 µM.
Test [2] has the same target. The following applies: at 10 µM.
The target of test [3] is Serine/threonine-protein kinase PAK 6 (Homo sapiens) (UniProt Q9NQU5). The following applies: at 1 µM.
Test [4] shares this target. The following applies: at 10 µM.
Test [5] addresses PAS domain-containing serine/threonine-protein kinase (Homo sapiens) (UniProt Q96RG2). The following applies: at 1 µM.
The target is the same in test [6]. The following applies: at 10 µM.
Test [7] has as its target Activated CDC42 kinase 1 (Homo sapiens) (UniProt Q07912). The following applies: at 1 µM.
Test [8] has the same target. The following applies: at 10 µM.
Test [9] deals with ALK tyrosine kinase receptor (Homo sapiens) (UniProt Q9UM73). The following applies: at 1 µM.
For test [10] the target is unchanged. The following applies: at 10 µM.
In test [11] the target is T1, Activin receptor type-1B (Homo sapiens) (UniProt P36896).
T1 sequence (whole entry): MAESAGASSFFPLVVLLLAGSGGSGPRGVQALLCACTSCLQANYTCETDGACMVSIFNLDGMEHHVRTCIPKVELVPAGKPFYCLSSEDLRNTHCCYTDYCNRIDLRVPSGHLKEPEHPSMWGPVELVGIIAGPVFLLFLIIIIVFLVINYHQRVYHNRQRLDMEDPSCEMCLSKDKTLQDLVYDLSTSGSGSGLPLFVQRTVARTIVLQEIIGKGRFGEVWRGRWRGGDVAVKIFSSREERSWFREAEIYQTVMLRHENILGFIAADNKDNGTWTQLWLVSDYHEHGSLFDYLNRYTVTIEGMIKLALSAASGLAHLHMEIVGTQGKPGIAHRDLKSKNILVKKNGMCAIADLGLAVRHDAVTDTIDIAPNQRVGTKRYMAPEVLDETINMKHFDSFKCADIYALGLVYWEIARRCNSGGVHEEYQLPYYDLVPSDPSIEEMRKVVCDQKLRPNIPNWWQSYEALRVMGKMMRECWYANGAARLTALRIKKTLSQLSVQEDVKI
The following applies: at 1 µM.

The target in test [12] is T1, Activin receptor type-1B (Homo sapiens). The following applies: at 10 µM.
In test [13] the target is T2, AMP-activated protein kinase (AMPK) alpha-1/beta-1/gamma-1 (Homo sapiens) (UniProt P54619+Q9Y478+Q13131). The following applies: at 1 µM.
Test [14] addresses T2, AMP-activated protein kinase (AMPK) alpha-1/beta-1/gamma-1 (Homo sapiens). The following applies: at 10 µM.
In test [15] the target is T3, AMP-activated protein kinase, AMPK (Homo sapiens) (UniProt P54646+O43741+P54619+Q9UGJ0+Q9Y478+Q13131+Q9UGI9). The following applies: at 1 µM.
Test [16] addresses T3, AMP-activated protein kinase, AMPK (Homo sapiens). The following applies: at 10 µM.
The target of test [17] is T4, NUAK family SNF1-like kinase 1 (Homo sapiens) (UniProt O60285).
T4 sequence (whole entry): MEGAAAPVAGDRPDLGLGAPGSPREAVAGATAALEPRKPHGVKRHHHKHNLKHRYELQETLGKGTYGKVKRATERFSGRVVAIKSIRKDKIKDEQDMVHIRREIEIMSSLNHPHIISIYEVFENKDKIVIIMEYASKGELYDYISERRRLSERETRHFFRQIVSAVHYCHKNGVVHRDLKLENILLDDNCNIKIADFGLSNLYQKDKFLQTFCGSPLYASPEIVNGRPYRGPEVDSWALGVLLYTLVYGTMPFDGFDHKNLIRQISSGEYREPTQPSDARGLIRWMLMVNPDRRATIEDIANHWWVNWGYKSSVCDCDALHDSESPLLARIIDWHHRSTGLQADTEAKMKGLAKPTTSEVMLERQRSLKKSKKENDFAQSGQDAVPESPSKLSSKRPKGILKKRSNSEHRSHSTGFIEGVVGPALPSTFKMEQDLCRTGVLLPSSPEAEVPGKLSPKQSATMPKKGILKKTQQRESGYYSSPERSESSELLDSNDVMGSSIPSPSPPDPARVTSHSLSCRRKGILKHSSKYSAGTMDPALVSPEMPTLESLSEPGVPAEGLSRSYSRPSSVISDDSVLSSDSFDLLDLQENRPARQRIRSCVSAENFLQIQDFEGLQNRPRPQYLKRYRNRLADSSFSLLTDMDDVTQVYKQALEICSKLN
The following applies: at 1 µM.

Test [18] has as its target T4, NUAK family SNF1-like kinase 1 (Homo sapiens). The following applies: at 10 µM.
The target of test [19] is T5, Mitogen-activated protein kinase kinase kinase 5 (Homo sapiens) (UniProt Q99683).
T5 sequence (whole entry): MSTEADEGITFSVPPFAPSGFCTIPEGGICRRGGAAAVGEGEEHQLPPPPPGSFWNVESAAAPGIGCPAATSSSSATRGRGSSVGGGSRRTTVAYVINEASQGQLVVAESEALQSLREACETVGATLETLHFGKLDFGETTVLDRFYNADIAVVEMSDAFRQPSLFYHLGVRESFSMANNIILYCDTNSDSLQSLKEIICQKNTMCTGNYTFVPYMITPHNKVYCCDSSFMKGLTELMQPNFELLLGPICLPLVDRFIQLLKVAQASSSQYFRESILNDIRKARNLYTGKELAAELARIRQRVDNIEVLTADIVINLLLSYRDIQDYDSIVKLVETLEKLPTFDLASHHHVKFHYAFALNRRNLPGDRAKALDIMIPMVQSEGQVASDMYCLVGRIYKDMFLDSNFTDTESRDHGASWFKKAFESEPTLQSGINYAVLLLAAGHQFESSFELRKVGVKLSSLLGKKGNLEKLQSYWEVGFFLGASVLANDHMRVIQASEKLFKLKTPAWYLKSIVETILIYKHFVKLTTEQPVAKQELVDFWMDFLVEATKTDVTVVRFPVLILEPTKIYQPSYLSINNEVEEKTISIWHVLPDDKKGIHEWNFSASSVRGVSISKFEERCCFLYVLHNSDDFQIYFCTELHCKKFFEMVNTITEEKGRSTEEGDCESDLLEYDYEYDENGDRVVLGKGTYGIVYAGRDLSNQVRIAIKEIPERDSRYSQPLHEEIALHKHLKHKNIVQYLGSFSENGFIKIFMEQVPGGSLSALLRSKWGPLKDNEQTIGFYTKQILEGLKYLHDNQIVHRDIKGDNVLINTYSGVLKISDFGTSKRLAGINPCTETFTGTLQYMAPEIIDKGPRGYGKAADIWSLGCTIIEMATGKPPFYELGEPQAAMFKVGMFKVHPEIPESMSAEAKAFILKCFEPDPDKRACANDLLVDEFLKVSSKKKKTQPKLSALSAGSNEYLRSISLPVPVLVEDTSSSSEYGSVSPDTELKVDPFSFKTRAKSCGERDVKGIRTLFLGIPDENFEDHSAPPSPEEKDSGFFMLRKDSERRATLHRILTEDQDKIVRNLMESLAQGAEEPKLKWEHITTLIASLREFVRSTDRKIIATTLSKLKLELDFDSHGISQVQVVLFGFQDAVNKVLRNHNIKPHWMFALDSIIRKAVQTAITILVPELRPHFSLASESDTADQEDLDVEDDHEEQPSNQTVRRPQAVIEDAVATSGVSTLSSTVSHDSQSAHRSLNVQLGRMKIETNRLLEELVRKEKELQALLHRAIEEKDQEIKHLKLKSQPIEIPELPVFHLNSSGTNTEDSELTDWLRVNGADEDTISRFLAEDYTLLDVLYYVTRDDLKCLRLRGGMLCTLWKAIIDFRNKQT
The following applies: at 1 µM.

Test [20] has as its target Platelet-derived growth factor receptor alpha (Homo sapiens) (UniProt P16234). The following applies: at 1 µM.

Sequence of Serine/threonine-protein kinase PAK 5 (Homo sapiens) (Q9P286 whole entry, looked up): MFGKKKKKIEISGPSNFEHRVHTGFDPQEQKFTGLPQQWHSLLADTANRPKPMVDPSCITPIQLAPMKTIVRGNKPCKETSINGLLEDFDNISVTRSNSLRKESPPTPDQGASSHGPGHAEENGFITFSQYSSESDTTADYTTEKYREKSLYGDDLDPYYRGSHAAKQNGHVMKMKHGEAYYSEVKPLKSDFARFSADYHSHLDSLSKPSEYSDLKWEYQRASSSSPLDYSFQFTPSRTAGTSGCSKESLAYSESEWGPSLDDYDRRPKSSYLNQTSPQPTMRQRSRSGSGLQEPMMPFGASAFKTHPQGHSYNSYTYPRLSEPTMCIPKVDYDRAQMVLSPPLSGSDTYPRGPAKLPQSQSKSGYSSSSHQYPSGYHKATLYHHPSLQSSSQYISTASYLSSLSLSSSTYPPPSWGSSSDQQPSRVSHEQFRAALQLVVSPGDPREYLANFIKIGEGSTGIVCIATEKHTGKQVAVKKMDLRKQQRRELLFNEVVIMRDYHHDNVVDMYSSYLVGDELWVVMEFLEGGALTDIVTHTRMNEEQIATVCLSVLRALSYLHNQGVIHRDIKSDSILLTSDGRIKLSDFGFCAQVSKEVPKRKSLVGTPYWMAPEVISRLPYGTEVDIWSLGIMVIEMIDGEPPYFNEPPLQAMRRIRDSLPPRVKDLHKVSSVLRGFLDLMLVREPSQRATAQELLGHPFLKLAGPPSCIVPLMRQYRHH
Sequence of ALK tyrosine kinase receptor (Homo sapiens) (Q9UM73 19-1620 limits assumed): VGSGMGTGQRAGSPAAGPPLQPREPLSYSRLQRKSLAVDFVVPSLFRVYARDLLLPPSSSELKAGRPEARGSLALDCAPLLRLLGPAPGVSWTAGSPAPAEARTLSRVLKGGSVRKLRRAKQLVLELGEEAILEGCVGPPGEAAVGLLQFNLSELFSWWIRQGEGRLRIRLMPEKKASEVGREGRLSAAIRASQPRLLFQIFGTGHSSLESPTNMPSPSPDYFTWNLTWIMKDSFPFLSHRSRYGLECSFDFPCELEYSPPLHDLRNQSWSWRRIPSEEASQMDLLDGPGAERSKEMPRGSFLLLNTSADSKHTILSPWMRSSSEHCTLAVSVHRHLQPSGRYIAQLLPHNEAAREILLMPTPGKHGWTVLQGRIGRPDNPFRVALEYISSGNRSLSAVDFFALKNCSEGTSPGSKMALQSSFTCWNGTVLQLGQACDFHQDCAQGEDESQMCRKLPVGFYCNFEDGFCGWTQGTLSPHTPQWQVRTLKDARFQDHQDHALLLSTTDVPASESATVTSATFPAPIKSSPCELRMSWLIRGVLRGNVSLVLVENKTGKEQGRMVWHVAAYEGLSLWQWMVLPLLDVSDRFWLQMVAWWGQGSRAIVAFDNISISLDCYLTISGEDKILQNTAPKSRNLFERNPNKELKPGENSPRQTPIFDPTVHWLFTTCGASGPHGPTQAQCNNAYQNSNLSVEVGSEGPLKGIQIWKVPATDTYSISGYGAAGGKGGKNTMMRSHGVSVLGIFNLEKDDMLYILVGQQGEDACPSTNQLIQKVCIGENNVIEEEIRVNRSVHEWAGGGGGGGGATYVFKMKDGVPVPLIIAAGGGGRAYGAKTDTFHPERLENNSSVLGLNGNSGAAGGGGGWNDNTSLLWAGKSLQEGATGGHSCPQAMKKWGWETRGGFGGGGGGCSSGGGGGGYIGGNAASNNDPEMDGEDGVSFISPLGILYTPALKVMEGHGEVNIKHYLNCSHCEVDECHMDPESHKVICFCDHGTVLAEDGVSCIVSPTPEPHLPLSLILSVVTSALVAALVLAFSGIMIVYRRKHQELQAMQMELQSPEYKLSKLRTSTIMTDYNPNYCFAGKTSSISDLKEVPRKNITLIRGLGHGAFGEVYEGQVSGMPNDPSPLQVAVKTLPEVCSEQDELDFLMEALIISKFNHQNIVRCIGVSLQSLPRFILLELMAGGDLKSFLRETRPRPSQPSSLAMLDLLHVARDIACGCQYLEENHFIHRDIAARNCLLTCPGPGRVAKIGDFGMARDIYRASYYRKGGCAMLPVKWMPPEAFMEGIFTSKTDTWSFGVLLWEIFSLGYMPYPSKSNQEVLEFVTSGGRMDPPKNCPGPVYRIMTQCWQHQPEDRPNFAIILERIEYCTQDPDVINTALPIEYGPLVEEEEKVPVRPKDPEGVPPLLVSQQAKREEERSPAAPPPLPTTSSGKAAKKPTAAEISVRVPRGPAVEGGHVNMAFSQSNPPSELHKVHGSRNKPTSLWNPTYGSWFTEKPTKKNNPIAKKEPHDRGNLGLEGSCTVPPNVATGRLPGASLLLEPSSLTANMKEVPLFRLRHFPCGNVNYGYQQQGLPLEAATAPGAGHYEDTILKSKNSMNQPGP
Sequence of PAS domain-containing serine/threonine-protein kinase (Homo sapiens) (Q96RG2 whole entry, the tested form may be a part): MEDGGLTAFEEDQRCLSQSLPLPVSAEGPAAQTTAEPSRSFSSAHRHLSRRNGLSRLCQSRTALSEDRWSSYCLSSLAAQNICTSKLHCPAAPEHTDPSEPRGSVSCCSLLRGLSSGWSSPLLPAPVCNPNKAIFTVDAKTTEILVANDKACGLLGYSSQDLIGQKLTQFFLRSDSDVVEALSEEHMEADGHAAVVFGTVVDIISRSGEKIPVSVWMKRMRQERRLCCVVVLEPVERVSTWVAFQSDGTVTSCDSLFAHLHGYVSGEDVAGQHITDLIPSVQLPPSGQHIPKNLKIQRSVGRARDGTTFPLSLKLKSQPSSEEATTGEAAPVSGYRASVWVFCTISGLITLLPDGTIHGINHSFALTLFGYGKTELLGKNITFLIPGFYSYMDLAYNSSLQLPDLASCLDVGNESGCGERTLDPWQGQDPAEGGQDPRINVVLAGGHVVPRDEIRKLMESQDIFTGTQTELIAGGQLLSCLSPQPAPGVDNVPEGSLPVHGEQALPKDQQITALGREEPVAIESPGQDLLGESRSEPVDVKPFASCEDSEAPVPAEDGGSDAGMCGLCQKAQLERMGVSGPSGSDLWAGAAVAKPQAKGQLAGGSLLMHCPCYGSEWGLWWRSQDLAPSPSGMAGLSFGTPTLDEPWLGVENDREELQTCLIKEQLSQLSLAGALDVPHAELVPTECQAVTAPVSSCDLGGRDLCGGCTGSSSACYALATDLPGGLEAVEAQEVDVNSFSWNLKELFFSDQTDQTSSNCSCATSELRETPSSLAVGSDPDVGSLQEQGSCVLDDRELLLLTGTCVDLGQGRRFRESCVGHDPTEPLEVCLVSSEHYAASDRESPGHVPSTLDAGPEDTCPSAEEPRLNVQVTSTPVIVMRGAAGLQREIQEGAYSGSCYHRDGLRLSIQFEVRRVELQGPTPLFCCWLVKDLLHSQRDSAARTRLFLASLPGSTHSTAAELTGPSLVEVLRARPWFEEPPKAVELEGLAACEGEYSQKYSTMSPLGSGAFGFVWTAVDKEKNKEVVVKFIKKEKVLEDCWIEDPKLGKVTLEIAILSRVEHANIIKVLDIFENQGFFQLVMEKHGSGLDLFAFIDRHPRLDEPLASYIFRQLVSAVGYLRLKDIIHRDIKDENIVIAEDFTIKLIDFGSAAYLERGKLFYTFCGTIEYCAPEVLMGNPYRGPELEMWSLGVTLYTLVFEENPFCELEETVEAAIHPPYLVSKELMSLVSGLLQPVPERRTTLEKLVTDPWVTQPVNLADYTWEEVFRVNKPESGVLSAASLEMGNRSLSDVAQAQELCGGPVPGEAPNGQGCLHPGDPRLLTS
T2 sequence (P54619 whole entry): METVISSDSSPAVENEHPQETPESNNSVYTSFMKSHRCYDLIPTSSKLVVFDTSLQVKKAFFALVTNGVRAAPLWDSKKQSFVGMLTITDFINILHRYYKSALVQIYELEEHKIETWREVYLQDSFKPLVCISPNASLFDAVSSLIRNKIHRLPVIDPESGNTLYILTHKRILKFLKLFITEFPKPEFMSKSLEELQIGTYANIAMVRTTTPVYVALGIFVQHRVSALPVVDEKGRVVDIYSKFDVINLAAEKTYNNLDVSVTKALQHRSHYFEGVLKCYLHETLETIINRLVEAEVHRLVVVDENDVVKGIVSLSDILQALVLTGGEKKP
T2 sequence (Q13131 whole entry partner): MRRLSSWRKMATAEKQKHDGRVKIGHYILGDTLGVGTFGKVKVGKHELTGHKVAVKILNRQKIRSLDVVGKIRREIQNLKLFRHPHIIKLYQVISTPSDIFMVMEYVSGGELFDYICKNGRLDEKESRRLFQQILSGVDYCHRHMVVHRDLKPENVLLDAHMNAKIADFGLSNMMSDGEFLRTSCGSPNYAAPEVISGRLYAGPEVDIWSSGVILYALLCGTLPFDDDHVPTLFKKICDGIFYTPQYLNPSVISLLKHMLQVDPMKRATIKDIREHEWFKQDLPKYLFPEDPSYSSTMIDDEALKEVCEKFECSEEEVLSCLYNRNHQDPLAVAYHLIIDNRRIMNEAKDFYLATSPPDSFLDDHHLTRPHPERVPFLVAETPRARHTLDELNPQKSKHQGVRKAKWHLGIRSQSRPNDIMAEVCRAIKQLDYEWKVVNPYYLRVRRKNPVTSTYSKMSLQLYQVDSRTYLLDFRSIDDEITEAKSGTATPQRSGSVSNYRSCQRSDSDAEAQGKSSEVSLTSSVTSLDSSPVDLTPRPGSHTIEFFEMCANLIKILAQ
T2 sequence (Q9Y478 2-270 partner limits assumed): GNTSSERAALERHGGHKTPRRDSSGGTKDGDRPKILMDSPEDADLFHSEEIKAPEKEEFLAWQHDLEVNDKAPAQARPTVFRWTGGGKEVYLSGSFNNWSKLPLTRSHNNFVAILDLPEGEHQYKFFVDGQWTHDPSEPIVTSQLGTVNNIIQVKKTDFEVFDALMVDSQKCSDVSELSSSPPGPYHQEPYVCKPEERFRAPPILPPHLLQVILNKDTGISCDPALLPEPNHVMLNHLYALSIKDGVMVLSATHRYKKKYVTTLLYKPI

Turning to `C[S+]([O-])c1ccc(-c2nc(-c3ccc(F)cc3)c(-c3ccncc3)[nH]2)cc1` (stereo unspecified), the residual activity turned out to be 105% in [1]; 104% in test [2]; 110% in test [3]; 100% in test [4]; 113% in test [5]; 113% in test [6]. Moreover, the residual activity in test [7] was 93%; in test [8], 39%; in test [9], 122%; in test [10] it was 93%; in test [11] it was 87%; in test [12], 23%. Also, the residual activity was found to be 109% in test [13]; 94% in [14]; 104% in test [15]; 90% in test [16]; 97% in test [17]; 94% in test [18]. Further, the residual activity in [19] was 138%; in [20], 110%.

For the molecule `CC(C)[C@H](CO)Nc1nc(Nc2cccc(Cl)c2)c2ncn(C(C)C)c2n1`, the residual activity turned out to be 50% in test [1]; 11% in [2]; 57% in test [3]; 13% in test [4]; 135% in [5]; 116% in [6]. Moreover, the residual activity in test [7] was determined as 45%; in test [8] it was 14%; in [9] it was 71%; in test [10] it was 26%; in test [13], 92%; in test [14], 42%. Besides, the residual activity in test [15] turned out to be 95%; in [16], 48%; in [17], 84%; in [18], 33%; in test [19], 102%.

Consider `CCn1cnc2c(Nc3cccc(Cl)c3)nc(N[C@@H]3CCCC[C@@H]3N)nc21`, for which the residual activity came to 38% in test [1]; 11% in test [2]; 38% in [3]; 10% in test [4]; 113% in test [5]; 69% in [6]. Also, the residual activity in test [7] is 34%; in test [8], 4%; in test [9] it was 82%; in test [10] it was 34%; in test [11] it was 123%; in test [13] it was 77%. The residual activity was found to be 22% in [14]; 64% in [15]; 22% in test [16]; 38% in [17]; 10% in [18]; 91% in test [19]. For the same molecule, the residual activity in [20] was 100%.

With `COc1ccc2c(c1)/C(=C/c1cnc[nH]1)C(=O)N2`, the residual activity was 98% in test [3]; 53% in test [4]; 81% in test [6]; 44% in test [8]; 63% in test [9]; 81% in test [10]. The residual activity in test [12] was found to be 82%; in test [13], 47%; in test [14] it was 8%; in test [17], 17%; in [18], 8%.

As for `O=C1c2ccccc2-c2nc3nnnn3nc21`, the residual activity turned out to be 80% in test [1]; 74% in test [2]; 112% in test [3]; 112% in [4]; 109% in test [7]; 80% in test [8]. Also, the residual activity in [15] amounted to 122%; in [16] it was 75%; in [19], 107%; in test [20] it was 128%.

For `CN[C@@H]1C[C@H]2O[C@@](C)([C@@H]1OC)n1c3ccccc3c3c4c(c5c6ccccc6n2c5c31)C(=O)NC4`, the residual activity in test [9] was determined as 0%; in test [10], 1%; in test [17], 8%; in test [18] it was 1%.

For the origin of these results see ChEMBL document CHEMBL2218924, “A broad activity screen in support of a chemogenomic map for kinase signalling research and drug discovery” (Biochem J, 2013).
